# HCMV inh – blocks human cytomegalovirus replication; activity change, negative = inhibition, % at 57.5 µM; 410,000 compounds, 4.5% hits; AID 1259415; HFF cells, HCMV-luciferase reporter, 72 h; hits give low values; in the data active = activity change below about -60%; inconclusive = no clear call, values can overlap the other calls; inactive = above about -39%
#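 Human foreskin fibroblasts infected with luciferase-reporter HCMV at MOI 1 PFU/cell, compounds at two doses. Luciferase measured 72 h post infection; normalized to buffer-only basal and Salinomycin (10uM) controls.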
# HCV inh – blocks hepatitis C virus | 340,000 compounds, 3.4% hits | Huh7.5.1 HCVcc-Cre infection, luciferase reporter, 44 h | Potency, µM (top dose mostly 41.8 µM), without a hit: at the highest dose activity change, negative = inhibition, hits mostly inhibitors; active = well fitted inhibition curve with a large enough effect; inconclusive = small, poorly fitted or top-dose-only effect, or another doubt; inactive = no such curve, though single readings can be large or run the other way; note: potency is the fitted concentration of half-maximal effect
#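 Cells seeded at 1,000/well and cultured 4 h, then compounds added followed by HCVcc-Cre virus (~0.5 moi). After 44 h further culture, luciferase substrate was added, plates held 15 min at room temperature, and luminescence read for 15 sec.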
# Vaccinia mCherry – vaccinia inhibition (mCherry reporter). AID 720579. 310,000 compounds, 0.63% hits. Vaccinia virus mCherry reporter infection, fluorescence. Potency, µM (highest dose often 36.5 µM), for the others: top-dose activity change, negative = inhibition, actives largely listed as inhibitors; calls by dose curve; tested in A549 cells; note: potency is the fitted concentration of half-maximal effect; nearly all actives have a fitted effect of over 35% in size
# LASV entry inh – Lassa virus entry inhibition. AID 540256. 300,000 compounds, 1.2% hits. Potency, µM (top dose mostly 37.9 µM), for the others: top-dose activity change, negative = inhibition, usual class: inhibitors. Lassa virus pseudotype entry inhibition, cell reporter; calls by dose curve; tested in HEK293 cells; note: potency is the fitted concentration of half-maximal effect; nearly all actives have a fitted effect of over 50% in size
# Vaccinia Venus – inhibitors of vaccinia virus (Venus reporter); Potency, µM (series often up to 36.5 µM), without a hit: top-dose activity change, negative = inhibition, hits mostly inhibitors; 330,000 compounds, 0.46% hits; Vaccinia virus Venus reporter expression, fluorescence; calls by dose curve; tested in A549 cells; note: potency is the fitted concentration of half-maximal effect; nearly all actives have a fitted effect of over 30% in size
# Marburg entry inh – Marburg virus entry inhibition; Potency, µM (doses to about 37.8 µM), without a hit: at the highest dose activity change, negative = inhibition, hits mostly inhibitors; 300,000 compounds, 1.8% hits; Marburg virus pseudotyped entry inhibition, cell reporter; calls by dose curve; tested in HEK293 cells; note: potency is the fitted concentration of half-maximal effect
# Starred values were filed as active, the others as inactive; i = inactive; ? = inconclusive; · = no result given; ! = repeats disagree; [ ] = another dose, or the depositor's remark. Only some compounds are listed: those with a hit (about 7.8% of all), similar ones and a draw of the others. % is set by controls: 0 for no effect and ±100 for the full control effect.
SMILES,HCMV inh,HCV inh,Vaccinia mCherry,LASV entry inh,Vaccinia Venus,Marburg entry inh
CSc1ccc2cc(CNCc3ccccc3F)c(N3CCCC(CO)C3)nc2c1 (centres undefined),·,·,-7.0%,·,-2.6%,·
CCC(C)Nc1nc(-c2cccc(OC)c2O)nc2ccccc12 (centres undefined),55.1,2.51µM*,?,?,?,?
Cc1ccc(Cn2ncc3c(NN)ncnc32)cc1,-86.4*,?,-9.0%,?,-2.7%,-5.1%
N#C[C@@H](C(=O)NC1CCCCC1)c1nc2ccccc2nc1N1CCN(c2ccccc2F)CC1,·,·,·,·,·,-15.0%[46.1 µM]
CCCCCOc1ccc(/C=C/c2c([N+](=O)[O-])c(=O)n(C)c(=O)n2C)cc1,-93.6*,-15.6%,-6.4%,6.5%[46.1 µM],-5.8%,?
CC(NC(=S)NC1CCC(C(C)(C)C)CC1)c1ccccc1 (centres undefined),-81.7*,?,·,·,·,·
COc1cccc(N2CCN(C(=O)C3CCN(S(=O)(=O)c4cccc5nonc45)CC3)CC2)c1,-14.8,·,0.9%,-13.7%[46.1 µM],-6.1%,·
COc1ccc2nc(NC(=O)CSC3=NCCS3)sc2c1,-28.0,?,-8.1%[1.46 µM],-0.8%,?,?
CCOc1ccc(CC(=O)Nc2ccc3nc(N4CCCCC4)cc(C)c3c2)cc1OCC,38.1,·,-19.4%,?,-18.1%,·
COC1=C(Nc2ccccc2OC)C(=O)c2ccccc2C1=O,16.4,16.5%,i,13.5%,-4.7%,6.2%[46.1 µM]
CC(=O)c1ccc(N2CCN(S(=O)(=O)c3cc(-c4onc(C)c4C)ccc3C)CC2)cc1,-67.3*,·,?,-5.5%[46.1 µM],?,·
CC1CCc2c(sc(NC(=O)Cn3nc(C(=O)O)c4ccccc4c3=O)c2C#N)C1 (centres undefined),-23.9,-6.3%,·,·,·,·
COc1ccc(N2CCN(Cc3nc4c(c(=O)n(C)c(=O)n4C)n3C(C)C)CC2)cc1,-13.6,·,-24.6%,-0.5%[46.1 µM],-24.6%,·
Cc1ccc(-n2nc3c(N4CCC(C(=O)NCc5ccccc5Cl)CC4)nnc(C)c3c2C)cc1,-27.8,·,?,-14.9%[46.1 µM],10µM*,·
COc1cccc(C(C)(O)c2nc(-c3cccs3)cs2)c1 (centres undefined),-79.2*,·,-11.2%,·,6.3%,·
COc1ccc(N2CC(O)(c3ccc(C)cc3)[N+]3=C2CCCC3)cc1 (centres undefined),21.9,-14.1%,i,1.9%,8.0%,6.9%[46.1 µM]
CCOc1ccccc1CNC(=O)CCn1ccc2cc(S(=O)(=O)N3CCC(C)CC3)ccc21,-19.9,·,-23.5%,0.0%[46.1 µM],-22.8%,·
Cc1cc(OCCn2cc(/C(N)=N/O)c3ccccc32)ccc1Cl,3.4,7.08µM*,?,24.1%,?,?
COC(=O)c1cccc(NC(=O)N(C)CCc2c(C)nn(C)c2C)c1,19.6,·,-9.1%,-10.5%[46.1 µM],1.8%,·
Cc1ccnc(NC(=O)CSc2ccc3c(c2)OCCO3)c1,15.5,?,-8.6%,0.6%,-7.2%,-0.2%
COc1ccc2c3c(c(=O)oc2c1)[C@H]1O[C@](c2ccsc2)(Cc2cc(C#N)ccc21)O3,·,·,·,·,·,-13.9%[14.2 µM]
CCCCc1cc(=O)oc2cc(C)c3c(C)coc3c12,-26.2,·,-4.9%,-2.0%[46.1 µM],5.0%,?
CCc1ccc(NC(=O)c2ccc(F)c(S(=O)(=O)NCc3ccc(Cl)c(Cl)c3)c2)cc1,53.7,·,-12.4%,?,-18.5%,·
CCOc1ccc(C2C(C(N)=O)=C(C)Nc3nc(SCc4ccccc4)nn32)cc1 (centres undefined),3.7,·,-3.6%,?,-1.9%,-2.9%[46.1 µM]
O=C(Cc1cccs1)Nc1nc(-c2ccc(F)cc2F)cs1,-0.1,11.2µM*,·,1.64µM*,·,?
SMILES,HCMV inh,HCV inh,Vaccinia mCherry,LASV entry inh,Vaccinia Venus,Marburg entry inh
O=[N+]([O-])c1ccc2nc(N3CCCC3)sc2c1,62.2,?,·,·,·,·
O=C(Cc1ccccc1[N+](=O)[O-])Nc1ccccc1C(=O)N1CCCC1,-37.1,16.5%,-0.4%,8.5%[46.1 µM],-11.5%,17.1%[46.1 µM]
NS(=O)(=O)c1ccc(CNC(=O)c2cc(-c3cccs3)nc3ccccc23)cc1,-34.3,-10.3%,-1.3%,·,-1.5%,·
Cc1cc(-c2nn(-c3ccccc3F)cc2CN2CCN(c3ccncc3)CC2)c(C)s1,-11.2,?,-4.5%,?,-22.5%,6.31µM*
Cc1nc(NCc2c(C)nn(C)c2Cl)sc1-c1ccn(CC2COc3ccccc3O2)n1 (centres undefined),·,·,-24.1%,·,-12.9%,·
COc1ccc2oc(=O)c(C(=O)NCc3ccc(C)cc3)cc2c1,-99.7*,9.1%,·,·,·,·
